# Most compounds without a hit are left out; they make up all but 3.2% or so of the library.
# PriA SSB inh = blocks PriA binding to SSB C-terminal tail; AID 1272365; AlphaScreen SSBct-PriA binding, biotinylated peptide; 0.6% of 430,000 active; inhibition, % at 33 µM; in the data active means inhibition mostly above about 37%, no sharp cut-off; inactive means mostly below about 20%;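 further: plate controls were negative control peptide for no effect and reference peptide for full effect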
# GDH-TPI counter-1 = counter-screen for M. tuberculosis FBA inhibitors: GDH-TPI coupled enzymes; GDH-TPI coupled enzyme counterscreen, NADH absorbance; inhibition, % at 4.8 µM; 1.2% of 360,000 active; AID 588335; in the data active means inhibition above about 30%;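 further: 0% = DMSO wells and 100% = wells lacking the enzyme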
# Mtb FBA inh = inhibits M. tuberculosis FBA enzyme. inhibition, % at 1 µM. purified M. tuberculosis FBA, fluorescence read-out. P9WQA3. 2.3% of 360,000 active;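 further: 0% = vehicle and 100% = reference inhibitor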
# UGM FP inh = inhibitors of M. tuberculosis UDP-galactopyranose mutase | inhibition, % at 10 µM | AID 504406 | 0.06% of 320,000 active | purified UGM, fluorescence polarization probe displacement; in the data active means inhibition above about 10%, passing the limit was not always enough
# Target sequence (P9WIQ1 whole entry, looked up): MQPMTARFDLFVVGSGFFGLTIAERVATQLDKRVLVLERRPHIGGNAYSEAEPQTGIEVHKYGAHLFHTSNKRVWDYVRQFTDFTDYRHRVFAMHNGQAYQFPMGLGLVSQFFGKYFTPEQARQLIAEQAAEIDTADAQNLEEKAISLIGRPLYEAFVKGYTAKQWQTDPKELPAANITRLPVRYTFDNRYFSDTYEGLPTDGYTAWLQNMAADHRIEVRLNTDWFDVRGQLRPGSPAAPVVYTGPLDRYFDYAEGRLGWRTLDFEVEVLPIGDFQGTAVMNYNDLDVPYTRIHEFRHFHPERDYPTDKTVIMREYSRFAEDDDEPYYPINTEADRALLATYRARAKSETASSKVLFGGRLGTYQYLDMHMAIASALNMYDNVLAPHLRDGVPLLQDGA
# Rv3671c protease = Rv3671c (M. tuberculosis) protease inhibition | P9WHR9 | inhibition, % at 5.96 µM | 0.048% of 320,000 active; in the data active means inhibition above about 38%;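 further: extracellular domain of Rv3671c used as enzyme; 0% = enzyme with DMSO and 100% = no enzyme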
# Mtb bLac sens = beta-lactam sensitization of Mtb H37Rv; M. tuberculosis H37Rv growth with meropenem, percent inhibition; inhibition, % at 25 µM; 0.27% of 330,000 active; AID 434955; call rule not given here;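 further: growth measured after seven days incubation then overnight dye step; 0% = bacteria only wells and 100% = bacteria with antibiotic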
# Mtb FBA inh conf = confirmation of M. tuberculosis fructose-bisphosphate aldolase inhibitors; shares compounds with Mtb FBA inh; purified M. tuberculosis FBA, fluorescence read-out; inhibition, % at 1 µM; 78% of 5,600 active;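 further: 0% = vehicle wells and 100% = reference inhibitor wells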
# GDH-TPI counter-2 = GDH-TPI inhibition counter-screen for FBA inhibitors; shares compounds with Mtb FBA inh; GDH-TPI coupled enzyme counterscreen, fluorescence; inhibition, % at 1 µM; 81% of 5,600 active; AID 652141; in the data active means inhibition above about 10%
# * marks the source's active call; other numbers are inactive results; / = no result shown; + = active, no number. Unless noted, no stated cut-off is given here; in the data, active means inhibition above about 27%; inactive means the rest.
SMILES,PriA SSB inh,GDH-TPI counter-1,Mtb FBA inh,UGM FP inh,Rv3671c protease,Mtb bLac sens,Mtb FBA inh conf,GDH-TPI counter-2
CCc1cccc(CC)c1NC(=S)NCCc1c(C)[nH]c2ccc(C)cc12,9,6,3,6,9,2,/,/
Fc1cccc2sc(Nc3nc4cc5c(cc4s3)OCO5)nc12,-7,19,35*,-2,10,69,128*,93*
Cc1ccc2cc3cc(C(=O)NCCCN4CC(C)CC(C)C4)oc3nc2c1 (stereo not drawn),-1,14,85*,0,-9,4,56*,36*
CCC(=O)Nc1nc2cc3sc(NC(=O)CC)nc3cc2s1,-18,/,/,/,/,/,/,/
Cc1nc(-c2ccncc2)sc1C(=O)Nc1ccc(Br)cc1,-25,-3,-4,0,1,2,/,/
Cc1cccn2c(=O)c3cc(C(=O)Nc4nc5ccccc5s4)sc3nc12,-17,/,/,/,/,/,/,/
CCn1cc(-c2ccnc3cc(C(=O)O)nn23)c(C)n1,-12,12,84*,0,3,-1,76*,58*
Cc1cc(C)c2nc(-c3ccccn3)cc(C(=O)NCc3ccc(S(N)(=O)=O)cc3)c2c1,-8,6,50*,0,-8,-6,8,0
COCc1cc(C)nc(N/N=C/c2ccc(-c3ccc(C(=O)O)c(Cl)c3)o2)c1C#N,/,/,/,4,-1,0,/,/
COc1ccc(-c2cn3cccnc3n2)cc1NC(=O)c1cc(OC)c(OC)c(OC)c1,-8,20,32*,-1,3,-2,+,+
CCN(CC)C(=O)Cn1cc(C(=O)C(=O)NCc2ccc(F)cc2)c2ccccc21,0,/,/,/,/,/,/,/
O=C(CCCn1nc(-c2cccs2)ccc1=O)N1CCN(c2ccccc2)CC1,6,/,/,/,/,/,/,/
CN(C)C(CNC(=O)c1ccc2ccccc2c1)c1ccccc1 (stereo not drawn),0,/,/,/,/,/,/,/
CCNC(=S)Nc1cccc(NC(=O)c2ccccc2O)c1,7,5,37*,1,1,-6,3,-4
C[C@]12c3[nH]c4cc(-c5ccco5)ccc4c3CCN1C(=O)[C@@H](CC(=O)NCCCn1ccnc1)C[C@@H]2C(=O)N1CCCCC1,22,10,26,/,/,/,/,/
c1cn2c(-c3ccoc3)cncc2n1,/,3,26,/,/,/,/,/
COc1ccc(-c2cc(C(=O)OCC(=O)NC3CC3)c3ccccc3n2)cc1,-80,5,5,-3,-13,64,/,/
COc1ccccc1C(=O)Nc1ccc2c(c1)OCC(C)(C)C(=O)N2,17,/,/,/,/,/,/,/
O=C(Nc1cccc(Br)c1)c1cccn(Cc2ccc(C(F)(F)F)cc2)c1=O,2,/,/,/,/,/,/,/
O=S(=O)(c1ccccc1)c1nc(-c2cccs2)oc1NCC1CCCO1 (stereo not drawn),-14,22,-1,0,-1,-5,/,/
COCCN(CCOC)c1cc(C)c(C#N)c2nc3ccccc3n12,0,7,39*,-1,-5,-7,43*,41*
Cc1ccc(S(=O)(=O)Nc2c(C)cc([N+](=O)[O-])cc2C)cc1,-7,15,-3,/,/,/,/,/
COc1cccc(-c2nc(-c3ccccc3)c(-c3ccccc3)[nH]2)c1OCC(=O)O,4,12,84*,4,/,-3,70*,54*
COc1ccc(-c2cc(C(=O)NCc3ccco3)c3ccccc3n2)cc1,-7,19,28*,4,-7,4,/,+
CCCCc1cc(=O)oc2cc(C)cc(OCC(=O)N3C[C@H]4C[C@@H](C3)c3cccc(=O)n3C4)c12,/,13,42*,4,0,-7,51*,38*
SMILES,PriA SSB inh,GDH-TPI counter-1,Mtb FBA inh,UGM FP inh,Rv3671c protease,Mtb bLac sens,Mtb FBA inh conf,GDH-TPI counter-2
Cc1cc(=O)oc2c(C)c(OC(C)C(=O)N3CC[C@@]4(O)CCCC[C@H]4C3)ccc12 (stereo partly drawn),8,18,24,3,1,-6,/,/
Cc1ccc(NC(=O)Nc2cccc(Cl)c2)c(C(=O)O)c1,-2,-1,94*,1,2,3,104*,78*
O=C(CSc1ccc(-c2cccc([N+](=O)[O-])c2)nn1)c1ccc(F)cc1,-9,/,/,/,/,/,/,/
Cc1cc(C)n2nc(NCc3cccc(Br)c3)nc2n1,-16,1,58*,-2,0,-3,70*,52*
Cc1ccc2c(c1)c1c3n2CCN(C=O)C3CCC1 (stereo not drawn),10,0,4,1,2,6,/,/
COc1cc(/C=C/c2nc3ccccc3c(=O)n2-c2ccccc2O)ccc1O,18,24,-5,-7,-5,10,/,/
C(=N\Nc1nc2ccccc2[nH]1)/c1ccccc1,/,15,0,-3,9,42,/,/
CCc1ccccc1NC(=O)CNC(=O)c1cc(C2CC2)nc2c1cnn2C(C)C,-2,5,37*,1,0,3,+,+
O=C(Nc1nc(-c2ccccn2)cs1)c1ccc(I)cc1,39,/,/,/,/,/,/,/
Cc1cc(C)cc(N(CC(=O)NC2CCCC2)C(=O)C2(C)CC(=O)N=C3C=CC=CN32)c1 (stereo not drawn),-9,12,36*,0,2,0,+,161*
CCOC(=O)c1cc(-c2cccs2)nc2onc(C)c12,-14,-6,42*,1,4,6,82*,74*
COc1ccccc1OCC(=O)Nc1cc(C)nn1-c1nc2c(cnn2-c2ccc(F)cc2)c(=O)[nH]1,-8,/,/,/,/,/,/,/
CCOC(=O)CSc1nc(C)c2cc(OC)ccc2n1,-24,7,49*,-1,-3,59,64*,36*
COc1ccc(OC)c2sc(N(CCN3CCOCC3)C(=O)Cn3c(=O)oc4ccccc43)nc12,10,/,/,/,/,/,/,/
CCNC(=S)Nc1ccc(NC(=O)c2ccccc2O)cc1,1,10,12,2,1,-7,/,/
Nc1nc(N2CCN(C(=O)c3ccco3)CC2)nc2ccccc12,-3,-3,45*,4,-5,-5,7,-4
Cc1nc2cc3ccccc3cc2c(=O)[nH]1,-6,19,67*,-1,8,1,2,-4
COc1ccc2c(c1)C1OCCC1C(c1ccco1)N2 (stereo not drawn),-6,44*,93*,3,0,-7,96*,67*
CCc1nnc(NC(=O)CSc2nc(=O)n(CCN(CC)CC)c3c2CCC3)s1,-37,/,/,/,/,/,/,/
COc1ccc(CNC(=O)C2(C)Cc3c(-c4ccc(N(C)C)cc4)ccnc3O2)cc1OC (stereo not drawn),/,19,55*,/,/,/,73*,50*
O=C(CNC(=O)c1cccc(F)c1)NN=Cc1cc(Br)ccc1OC(=O)/C=C/c1ccco1,1,/,/,/,/,/,/,/
Cc1nccc2c1[nH]c1ccccc12,4,3,94*,1,8,0,4,-4
CC1CCCC(C)N1CC(O)COC1CCC(C(C)(C)C)CC1 (stereo not drawn),-5,-6,29*,-1,3,0,112*,98*
CCCCNC(=O)CCC(=O)Nc1ccc2nc(N3CCOCC3)cc(C)c2c1,-5,3,62*,2,-1,-1,4,-7
